Entries with a potency or affinity are not part of this list. The source made the active and inactive calls. The rule behind the calls is not given here.
The molecules below were run against UDP-galactopyranose mutase (Mycobacterium tuberculosis (strain ATCC 25618 / H37Rv)) (UniProt P9WIQ1) (assay: Mycobacterium tuberculosis UGM enzyme inhibition, dose response confirmation, purified biochemical assay (AID 540359)). Conditions: plate reader activity; series mostly up to 50 µM; activity change, negative = inhibition: at the top concentration.
Sequence of UDP-galactopyranose mutase (Mycobacterium tuberculosis (strain ATCC 25618 / H37Rv)) (P9WIQ1 whole entry, looked up): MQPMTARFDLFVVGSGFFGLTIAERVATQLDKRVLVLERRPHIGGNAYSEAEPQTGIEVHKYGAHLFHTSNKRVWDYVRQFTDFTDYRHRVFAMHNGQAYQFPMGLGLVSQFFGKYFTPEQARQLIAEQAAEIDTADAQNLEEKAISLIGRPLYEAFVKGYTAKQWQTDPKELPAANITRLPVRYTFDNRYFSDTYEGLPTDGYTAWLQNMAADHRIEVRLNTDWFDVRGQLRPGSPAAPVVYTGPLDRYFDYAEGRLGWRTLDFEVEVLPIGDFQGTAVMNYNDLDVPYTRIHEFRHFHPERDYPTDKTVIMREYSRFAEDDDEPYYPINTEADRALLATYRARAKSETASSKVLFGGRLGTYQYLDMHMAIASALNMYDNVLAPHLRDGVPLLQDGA

| Structure (SMILES) | activity change, negative = inhibition |
| --- | --- |
| Cn1cccc1C(=O)NC(=O)COC(=O)CC12CC3CC(CC(Br)(C3)C1)C2 | 4.1% (inactive) |
| COc1cc2c3nnc(-c4ccc(F)cc4)c-3cn(Cc3ccc(C)cc3)c2cc1OC | -15.2% (inactive) |
| C=C1c2cc(C)ccc2NC(=O)N1c1ccc(C)cc1 | -7.4% (inactive) |
| COc1ccc2c(c1)c1nc3ccccc3nc1n2CC(=O)OC(C)C | -3.78% (inactive) |
| Cc1c(N=C2N=C(NC(=O)c3ccc(F)cc3)c3ccccc32)c(=O)n(-c2ccccc2)n1C | -29% (inactive) |
| COc1ccccc1N1N=C(C(=O)c2ccccc2)C2C(=O)N(c3ccc(Br)cc3)C(=O)C21 (stereo not drawn) | -10.5% (inactive) |
| COc1cc(N2CCCC2)c(OC)cc1/C=C(/C#N)c1ccc(Br)cc1 | -9% (inactive) |
| N#C/C(=C(/O)CSc1ccccc1C(=O)O)c1nc2ccccc2s1 | -7.99% (inactive) |
| CCOc1ccc(C(C(=O)NC2CCCC2)N(C(=O)CNC(=O)c2ccco2)c2cccnc2)cc1 (stereo not drawn) | -2.17% (inactive) |
| O=c1[nH]c(=O)n(-c2ccc(F)cc2)c(O)c1/C=C1\C=Nc2ccccc21 | 14.2% (inactive) |
| CCC1=NN2C(=N)/C(=C\c3cccn3-c3ccc(OC)cc3)C(=O)N=C2S1 | -3.99% (inactive) |
| COc1cc2c3nnc(-c4ccccc4)c-3cn(Cc3ccccc3F)c2cc1OC | -5.43% (inactive) |
| CCCC(=O)Nc1ccc(Cc2ccc(NC(=O)CCC)c(C(=O)O)c2)cc1C(=O)O | -4.98% (inactive) |
| C=CCn1ccc(=NC=C(C#N)C#N)c2ccccc21 | -3.63% (inactive) |
| COc1cccc(/C=N/n2c(-c3ccco3)nc3ccccc3c2=O)c1OC | -1.41% (inactive) |
| Cc1nn(-c2ccccc2)c(Cl)c1C(=O)NCC1CCCO1 (stereo not drawn) | -0.88% (inactive) |
| COc1ccccc1N1CCN(C2CCCN(C(=O)CCC(=O)N(C)C)C2)CC1 (stereo not drawn) | 0.112% (inactive) |
| N#CCCN(CCC#N)C(=O)C1c2ccccc2Oc2ccccc21 | -9.14% (inactive) |
| CCOC(=O)CNc1ccc2c(c1)OCO2 | -14.6% (inactive) |
| O=C(/C=C/c1ccc2c(c1)OCO2)c1c(O)n(CCc2ccccc2)c(=O)[nH]c1=O | -11.3% (inactive) |
| CCOc1ccc(/C(CCC(=O)O)=N/NC(=O)c2cccc(S(=O)(=O)Nc3ccccc3OC)c2)cc1 | -6.3% (inactive) |
| O=C(NC(=S)Nn1cnnc1)c1ccccc1Cl | -13.4% (inactive) |
| COc1ccccc1NS(=O)(=O)c1cc(N)ccc1N1CCCC1 | -3.52% (inactive) |
| O=C1C2C3C=CC(C3)C2C(=O)N1CCN1CCN(S(=O)(=O)c2ccc3ccccc3c2)CC1 (stereo not drawn) | -0.268% (inactive) |
| Cn1nc(C(=O)Nc2cc(Cl)ccc2N2CCCC2)c2ccccc2c1=O | 1.65% (inactive) |
| O=S(=O)(Nc1cccnc1Cl)c1ccc(F)cc1 | -4.01% (inactive) |
| O=C(Nc1nccs1)c1ccc(-c2ccc([N+](=O)[O-])cc2)o1 | 8.63% (inactive) |
| NC(=O)c1c(NC(=O)C2COc3ccccc3O2)sc2c1CCN(Cc1ccccc1)C2 (stereo not drawn) | -1.94% (inactive) |

Source: PubChem BioAssay AID540359 (Broad Institute, 2011)
